UBC13 inh: inhibitors of human UBC13 polyubiquitin chain formation; P61088; TR-FRET; inhibition, % at 20 µM; 0.47% of 330,000 active; AID 485273; in the data active means inhibition above about 45%, passing the limit was not always enough
Target sequence (P61088 whole entry, looked up): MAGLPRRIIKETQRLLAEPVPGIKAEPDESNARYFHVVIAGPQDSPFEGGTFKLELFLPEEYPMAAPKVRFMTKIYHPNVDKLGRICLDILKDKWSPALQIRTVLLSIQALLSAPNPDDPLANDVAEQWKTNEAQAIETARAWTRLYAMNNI
UHRF1 binding: UHRF1 methyl-DNA binding inhibition; Q96T88; UHRF1 binding to methylated oligo, TR-FRET; inhibition, % at 4.4 µM; 0.75% of 370,000 active; AID 687016; in the data active means inhibition above about 21%;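 further: UHRF1 SRA domain binding a hemimethylated CpG hairpin DNA probe; 0% = median of test compound wells and 100% = reference inhibitor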
Neddylation inh: cullin neddylation inhibition; P61081+Q13564; TR-FRET cullin neddylation, biochemical; calls only at 25 µM; 0.58% of 360,000 active; in the data active means inhibition above about 36%
MBD2 DNA inh: inhibitors of human MBD2 binding to methylated oligonucleotide | Q9UBB5 | TR-FRET | inhibition, % at 4.4 µM | 0.31% of 370,000 active | AID 686964; in the data active means inhibition above about 13%
* = called active by the depositor; i = inactive; / = no result shown; + = active, no number. Rows were chosen to be rich in hits. Some 1.8% of all compounds tested hit in one or more screens of this group.

SMILES	UBC13 inh	UHRF1 binding	Neddylation inh	MBD2 DNA inh
COc1ccc(F)cc1-c1cc(NC(C)=O)c2ncc(-c3cc(OC)c(OC)c(OC)c3)n2c1	/	5	i	-7
CCOc1ccccc1N1CCN(C(=O)[C@@H]2CCCN2C2=NS(=O)(=O)c3ccccc32)CC1	0	40*	i	4
CC(C)n1nnnc1-c1ccc(Cl)cc1	-2	21*	i	2
Cc1ccc(C(=O)NCCc2sc(C)nc2C)cc1	4	5	i	7
O=C(N/N=C/c1ccc(Cl)cc1)C(=O)N1CCCCCC1	1	27*	i	0
O=C(NCC1CC1)c1ccc(-n2ccnc2)c2ccoc12	/	25*	i	9
Cc1nc2ccccc2c2oc(C(=O)N3CCN(C4CCCCC4)CC3)cc12	10	5	i	0
Cc1ccc(S(=O)(=O)N(C)C[C@@H]2Oc3ncc(C#CCC(C)C)cc3C(=O)N([C@H](C)CO)C[C@H]2C)cc1	/	23*	i	8
O=C1[C@H](c2ccccc2)[C@@H](c2ccccc2)N1c1ccncc1	/	22*	i	9
CNC(=O)N(C1=NCCCCC1)c1ccc(Br)cc1	1	4	i	0
CCCN(CCC)Cc1cc(=O)oc2cc3c(cc12)CCC3	7	31*	i	-6
Cc1ccc(-c2c(C(=O)Nc3ccccc3C)c(C)[nH]c(=S)c2C#N)o1	18	1	i	1
COc1cc2c(cc1OC)C(C(=O)N(C)Cc1ccccc1)C(c1cccnc1)N(C)C2=O (centres undefined)	2	38*	i	3
C(=C\c1cccc2ccccc12)/c1nnc(-c2cccs2)o1	4	2	+	1
NC(=O)C1CCCN(C(=O)c2ccc(S(=O)(=O)N3CCCCCC3)cc2)C1 (centres undefined)	-17	1	i	-1
O=C(NC(=S)NC1CCSC1=O)c1cccs1 (centres undefined)	-5	50*	i	-3
CC(=O)NC1CCCc2c1cnn2-c1ccc(C(C)(C)C)cc1 (centres undefined)	2	1	i	0
CCCCOC(=O)Nc1ccc(S(=O)(=O)Nc2onc(C)c2C)cc1	-5	21*	i	-2
CCOc1ccc(Nc2nc3ccccc3n3nnnc23)cc1	-2	0	+	-4
COC(=O)c1c(NC(=O)c2ccccc2)sc2c1CC(C)(C)NC2(C)C	28	2	i	-5
O=C(c1ccc(CNS(=O)(=O)c2ccccc2)cc1)N1CCN(c2ccccn2)CC1	6	23*	i	13
CCOc1ccc(Cl)cc1-c1cc(C(=O)NCc2cc(C(F)(F)F)cc(C(F)(F)F)c2)[nH]n1	/	45*	i	7
CCOc1ccc(-c2cc(C(=O)N/N=C/c3cccnc3)c3ccccc3n2)cc1	11	0	+	-3
Cc1cc(=O)oc2cc(OCC(=O)N3CCCC3)c(Cl)cc12	8	0	+	2
CC(CC(=O)Nc1ccc2c(c1)c(=O)n(C)n2-c1ccccc1)c1ccccc1 (centres undefined)	/	-1	/	-5
SMILES	UBC13 inh	UHRF1 binding	Neddylation inh	MBD2 DNA inh
CC1=C(C(=O)N(C)C)CC(CC(=O)NCc2cccs2)C(=O)N1Cc1ccc(F)cc1 (centres undefined)	/	24*	i	8
CCCCn1c(NC(C)=O)c(C#N)c2nc3ccccc3nc21	-1	-7	/	-6
Cc1ccc(C)c(NC(=O)C2CC(=O)N(C3CCCCC3)C2)c1 (centres undefined)	0	2	i	9
NC(=S)N=Nc1c(O)n(Cc2ccccc2)c2ccccc12	42	2	i	2
Cc1nc(C)c(CCNC(=O)c2ccccc2Br)s1	-5	21*	i	-1
O=S(=O)(c1ccc2nc(N3CCN(c4ccccc4F)CC3)ccc2c1)N1CCCCC1	43	18	i	7
CCN1C(=NCc2ccco2)N[C@@H](c2cccc(F)c2)C(C(=O)OC)=C1C	0	-1	i	3
NC(=O)C1=CN([C@@H]2O[C@H](COP(=O)(O)OP(=O)(O)OC[C@H]3O[C@@H](n4cnc5c(N)ncnc54)[C@H](O)[C@@H]3O)[C@@H](O)[C@H]2O)C=CC1	/	-2	/	0
O=C(CC1CCCC1)NNC(=O)c1ccccc1O	/	36*	i	4
CCc1ccc2nc3nc(C)cc(C)c3c(N)c2c1	-15	22*	/	3
Cc1cc(C(=O)NC2CCCC(C)C2C)c2ccccc2n1 (centres undefined)	-5	3	i	7
Cc1ccc(S(=O)(=O)N(C)CC(=O)NNC(=O)CCNS(=O)(=O)c2cccc(C)c2)cc1	0	34*	i	2
O=C(c1sc2cccc(F)c2c1Cl)N1CCN(c2ncccn2)CC1	-10	26*	i	11
CN(C)CCCOc1ccc2c(c1)Sc1ccccc1CC2=O	9	-2	i	-3
Cc1ccc2nc(-c3cccc(Br)c3)c(CC3CCCCC3)n2c1	/	21*	i	6
S=C(N/N=C/c1ccc2ncccc2c1)Nc1ccccc1	-18	32*	i	-1
CCCCNc1nc(Cl)nc(Nc2ccc(C)cc2)n1	-1	21*	i	7
Cc1cccc(N2CC(C(=O)Nc3nc4ccc(S(C)(=O)=O)cc4s3)CC2=O)c1C (centres undefined)	4	0	i	-4
O=S1(=O)CC(N2CCN(Cc3ccccc3F)CC2)CN1Cc1cn(Cc2ccc(C(F)(F)F)cc2)nn1 (centres undefined)	/	21*	i	4
C#CCOCCOCCOCCNc1nc(N2CCN(C(=O)[C@H](CCCCN)n3cc([C@@H](N)CC(C)C)nn3)CC2)nc(N2CCN(C(=O)[C@H](Cc3ccc(O)cc3)n3cc([C@@H](N)CC(C)C)nn3)CC2)n1	37	/	/	/
CC(=O)N1N=C(c2ccco2)CC1c1cccs1 (centres undefined)	0	-2	i	-5
CCCn1c(SCC(=O)c2cc(C)n(C3CC3)c2C)n[nH]c1=O	3	26*	i	-4
O=C(O)c1cc(N=Cc2c(O)c3ccccc3oc2=O)ccc1O	14	10	+	-8
C#CCOCCOCCOCCNc1nc(N2CCN(C(=O)[C@H](CCC(=O)O)n3cc(C(N)CC(C)C)nn3)CC2)nc(N2CCN(C(=O)[C@H](Cc3ccc(O)cc3)n3cc(C(N)CC(C)C)nn3)CC2)n1 (some centres undefined)	2	/	i	/
CCCCCCn1cc(C(=O)O)c(=O)c2cc(F)c(N3CCN(C)CC3)cc21	-6	/	+	/
SMILES	UBC13 inh	UHRF1 binding	Neddylation inh	MBD2 DNA inh
CC1=CC(=O)N(c2cccc3c(N4C(=O)C=C(C)C4=O)cccc23)C1=O	/	23*	i	15*
O=C(CCC1CCCC1)Nc1ccc([N+](=O)[O-])cn1	-15	1	i	-5
CC(C)Cn1c(N)c(C(=O)COC(=O)c2cnccn2)c(=O)n(C)c1=O	-4	0	i	1
Cc1ccc(S(=O)(=O)N2CCN(c3ncccn3)CC2)c(C)c1	-8	1	i	2
Cn1cc([N+](=O)[O-])c(C(=O)NC2CCCC2)n1	5	1	i	-1
Nc1nc2ccccc2n1C(=O)c1ccccc1	3	0	+	2

High-throughput results as filed in PubChem BioAssay.
